# Results as given in ChEMBL document CHEMBL3988442, “University of Dundee, Small-Polar-MMV Screening Library” (2021).
# For some of these results: Entries with a potency or affinity are not part of this list.
# Experiments:
# Parameters in all cases: scale not given: direction of the effect not stated beside the values
# [1] = target: Protein translocase subunit SecA (Escherichia coli (strain K12)) (UniProt P10408); test: Assay to Identify E. coli SecA ATPase Inhibitors; assay type: functional; settings: 30 µM
# Protein translocase subunit SecA (Escherichia coli (strain K12)), sequence (P10408 whole entry): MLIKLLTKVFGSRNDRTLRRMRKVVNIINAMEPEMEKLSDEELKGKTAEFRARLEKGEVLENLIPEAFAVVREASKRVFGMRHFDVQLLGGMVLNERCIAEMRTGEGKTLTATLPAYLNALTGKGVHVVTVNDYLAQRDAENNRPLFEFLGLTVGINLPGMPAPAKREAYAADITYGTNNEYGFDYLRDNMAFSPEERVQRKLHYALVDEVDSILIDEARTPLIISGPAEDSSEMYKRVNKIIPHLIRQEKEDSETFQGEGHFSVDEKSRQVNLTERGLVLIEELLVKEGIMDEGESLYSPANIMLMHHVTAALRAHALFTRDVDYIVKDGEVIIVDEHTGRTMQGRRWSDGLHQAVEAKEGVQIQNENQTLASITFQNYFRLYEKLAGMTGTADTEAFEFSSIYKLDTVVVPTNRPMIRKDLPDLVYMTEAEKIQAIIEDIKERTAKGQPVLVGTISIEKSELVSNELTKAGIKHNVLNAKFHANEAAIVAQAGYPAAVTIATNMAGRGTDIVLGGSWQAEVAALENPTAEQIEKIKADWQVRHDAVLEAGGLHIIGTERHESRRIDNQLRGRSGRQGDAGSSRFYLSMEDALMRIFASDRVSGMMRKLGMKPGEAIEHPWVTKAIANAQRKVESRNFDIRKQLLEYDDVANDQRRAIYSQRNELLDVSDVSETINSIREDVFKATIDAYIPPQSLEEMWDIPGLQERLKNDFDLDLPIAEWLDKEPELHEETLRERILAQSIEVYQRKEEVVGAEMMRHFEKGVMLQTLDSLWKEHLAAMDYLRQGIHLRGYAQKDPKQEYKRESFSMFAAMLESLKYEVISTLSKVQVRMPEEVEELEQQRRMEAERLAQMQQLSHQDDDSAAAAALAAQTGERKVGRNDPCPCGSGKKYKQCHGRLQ
# [2] = target: T1, Ubiquitin-activating enzyme e1, putative (Leishmania donovani (strain BPK282A1)) (UniProt E9BSI1); test: Leishmania donovani Ubiquitin Activating Enzyme (LdE1); assay type: functional; settings: 30 µM
# T1 sequence (whole entry): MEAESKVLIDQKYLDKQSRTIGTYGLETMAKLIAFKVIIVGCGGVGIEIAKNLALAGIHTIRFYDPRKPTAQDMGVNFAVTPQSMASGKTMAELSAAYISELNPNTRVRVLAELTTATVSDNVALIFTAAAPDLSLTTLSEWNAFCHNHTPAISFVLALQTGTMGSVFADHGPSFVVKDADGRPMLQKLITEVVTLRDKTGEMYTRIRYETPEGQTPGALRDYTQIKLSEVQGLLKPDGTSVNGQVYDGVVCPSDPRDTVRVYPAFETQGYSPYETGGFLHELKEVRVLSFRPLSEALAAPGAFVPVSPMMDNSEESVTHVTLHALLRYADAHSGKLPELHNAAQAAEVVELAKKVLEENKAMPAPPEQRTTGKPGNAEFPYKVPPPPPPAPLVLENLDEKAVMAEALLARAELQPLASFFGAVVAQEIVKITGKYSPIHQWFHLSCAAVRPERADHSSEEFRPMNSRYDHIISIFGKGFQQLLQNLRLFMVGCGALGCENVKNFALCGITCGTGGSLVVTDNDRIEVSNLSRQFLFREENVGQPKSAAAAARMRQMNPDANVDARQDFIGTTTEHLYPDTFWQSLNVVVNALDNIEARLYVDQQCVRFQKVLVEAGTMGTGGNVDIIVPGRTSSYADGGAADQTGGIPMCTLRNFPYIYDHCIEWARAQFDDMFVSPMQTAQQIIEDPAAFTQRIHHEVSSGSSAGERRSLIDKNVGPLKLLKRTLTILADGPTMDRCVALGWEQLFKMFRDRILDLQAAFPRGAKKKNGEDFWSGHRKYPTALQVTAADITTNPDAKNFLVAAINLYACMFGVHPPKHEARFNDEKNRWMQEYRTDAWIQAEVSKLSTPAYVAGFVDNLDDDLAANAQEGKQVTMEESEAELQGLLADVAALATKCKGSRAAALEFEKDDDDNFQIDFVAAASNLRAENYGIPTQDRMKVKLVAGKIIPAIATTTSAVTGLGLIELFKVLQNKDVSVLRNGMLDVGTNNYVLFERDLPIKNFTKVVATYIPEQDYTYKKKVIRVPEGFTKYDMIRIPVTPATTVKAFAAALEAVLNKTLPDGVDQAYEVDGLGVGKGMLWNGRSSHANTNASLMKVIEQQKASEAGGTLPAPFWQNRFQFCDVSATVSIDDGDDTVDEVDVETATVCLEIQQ
# [3] = target: AMP-activated protein kinase, AMPK (Homo sapiens) (UniProt P54646+O43741+P54619+Q9UGJ0+Q9Y478+Q13131+Q9UGI9); test: AMP-dependent Kinase enzyme assay. An in vitro enzyme assay that detects ADP turnover that is directly proportional to AMPK activity. This uses naive AMPK that is activated during the assay with MK-8722; assay type: functional; settings: 30 µM
# [4] = target: Sialic acid-binding Ig-like lectin 9 (Homo sapiens) (UniProt Q9Y336); test: Hs-Siglec9 ALPHAscreen SOP 20170721; settings: 10 µM
# Sialic acid-binding Ig-like lectin 9 (Homo sapiens), sequence (Q9Y336 whole entry): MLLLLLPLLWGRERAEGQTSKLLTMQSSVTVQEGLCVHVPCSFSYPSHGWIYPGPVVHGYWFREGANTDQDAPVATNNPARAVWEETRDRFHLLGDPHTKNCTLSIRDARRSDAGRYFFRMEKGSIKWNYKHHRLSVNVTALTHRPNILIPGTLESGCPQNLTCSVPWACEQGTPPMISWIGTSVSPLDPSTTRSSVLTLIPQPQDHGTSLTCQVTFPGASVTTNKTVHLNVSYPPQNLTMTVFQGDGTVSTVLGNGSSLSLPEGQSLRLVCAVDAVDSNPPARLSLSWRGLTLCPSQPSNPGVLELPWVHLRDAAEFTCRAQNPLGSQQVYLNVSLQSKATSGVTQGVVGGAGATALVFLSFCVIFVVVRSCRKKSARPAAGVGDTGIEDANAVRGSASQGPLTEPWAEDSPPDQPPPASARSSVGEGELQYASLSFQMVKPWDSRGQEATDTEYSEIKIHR
# [5] = test system: Trypanosoma cruzi; test: Trypanosoma cruzi phosphomannomutase and mannose-1-phosphate guanylyltransferase assay; assay type: functional; settings: 10 µM
# [6] = target: T2, Arginase-2, mitochondrial (Homo sapiens) (UniProt P78540); test: in vitro enzyme assay to detect the production of urea directly proportional to the activity of Arginase II; assay type: functional; settings: 33.3 µM; further: in the data most compounds retested in dose-response had high values
# T2 sequence (whole entry): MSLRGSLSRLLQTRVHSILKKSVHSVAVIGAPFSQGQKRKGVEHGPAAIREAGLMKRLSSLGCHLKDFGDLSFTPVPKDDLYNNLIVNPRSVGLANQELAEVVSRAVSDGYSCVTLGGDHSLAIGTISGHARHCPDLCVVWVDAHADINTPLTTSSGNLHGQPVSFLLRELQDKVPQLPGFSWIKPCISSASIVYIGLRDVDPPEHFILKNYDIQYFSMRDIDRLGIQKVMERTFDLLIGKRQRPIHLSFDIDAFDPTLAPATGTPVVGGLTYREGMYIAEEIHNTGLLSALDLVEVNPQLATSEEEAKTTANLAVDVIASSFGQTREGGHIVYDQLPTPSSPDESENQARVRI
# [7] = target: T3, Proteasome subunit beta (Trypanosoma cruzi) (UniProt O96673); test: Trypanosoma cruzi proteasome chymotrypsin-like activity (TcProtChymo) assay.; further: in the data most compounds retested in dose-response had high values; assay type: functional; settings: 9.37 µM
# T3 sequence (whole entry): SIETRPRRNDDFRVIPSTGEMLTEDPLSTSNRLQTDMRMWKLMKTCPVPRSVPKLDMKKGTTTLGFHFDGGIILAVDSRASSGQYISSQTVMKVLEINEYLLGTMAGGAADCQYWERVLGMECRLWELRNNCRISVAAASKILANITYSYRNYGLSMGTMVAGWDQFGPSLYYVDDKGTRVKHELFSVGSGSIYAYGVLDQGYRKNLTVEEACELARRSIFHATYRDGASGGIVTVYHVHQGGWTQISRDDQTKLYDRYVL
# [8] = species: Homo sapiens; test: To identify inhibition of the IFN signalling (Jak-Stat) pathway via expression of an eGFP reporter gene under the control of an IFN-stimulated response element (ISRE) containing MxA promoter.; assay type: functional; settings: 30 µM
# [9] = target: T4, Tyrosyl-tRNA synthetase, putative (Trypanosoma cruzi (strain CL Brener)) (UniProt Q4DSP6); test: Trypanosoma cruzi tyrosyl tRNA synthetase (TcYRS) _High Tyrosine SOP; assay type: functional; settings: 30 µM; further: in the data most compounds retested in dose-response had high values
# T4 sequence (whole entry): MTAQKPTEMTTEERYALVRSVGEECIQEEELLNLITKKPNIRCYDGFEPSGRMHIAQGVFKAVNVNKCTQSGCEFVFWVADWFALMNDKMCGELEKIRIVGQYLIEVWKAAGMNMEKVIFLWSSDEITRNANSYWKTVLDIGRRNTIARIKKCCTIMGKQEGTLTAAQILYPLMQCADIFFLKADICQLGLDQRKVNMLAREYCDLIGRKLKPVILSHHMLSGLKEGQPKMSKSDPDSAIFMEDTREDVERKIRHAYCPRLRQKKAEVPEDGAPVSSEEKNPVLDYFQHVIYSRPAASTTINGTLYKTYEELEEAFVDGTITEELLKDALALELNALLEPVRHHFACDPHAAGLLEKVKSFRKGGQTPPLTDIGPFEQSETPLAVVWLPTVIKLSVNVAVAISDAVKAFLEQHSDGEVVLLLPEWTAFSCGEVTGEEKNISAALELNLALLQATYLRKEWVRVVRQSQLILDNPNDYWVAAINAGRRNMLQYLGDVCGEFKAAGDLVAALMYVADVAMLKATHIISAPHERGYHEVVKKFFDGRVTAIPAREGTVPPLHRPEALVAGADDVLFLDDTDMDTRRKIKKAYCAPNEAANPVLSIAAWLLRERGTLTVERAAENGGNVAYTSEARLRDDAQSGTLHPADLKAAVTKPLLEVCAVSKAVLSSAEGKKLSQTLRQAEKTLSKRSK
# [10] = target: T4, Tyrosyl-tRNA synthetase, putative (Trypanosoma cruzi (strain CL Brener)); test: Trypanosoma cruzi tyrosyl tRNA synthetase (TcYRS) SOP; assay type: functional; settings: 30 µM
# [11] = target: Chromo domain-containing protein 1 (Saccharomyces cerevisiae (strain ATCC 204508 / S288c) (Baker's yeast)) (UniProt P32657); test: ScCHD-1 Enzyme Inhibition Assay; assay type: functional; settings: 30 µM; further: in the data most compounds retested in dose-response had high values
# Chromo domain-containing protein 1 (Saccharomyces cerevisiae (strain ATCC 204508 / S288c) (Baker's yeast)), sequence (P32657 whole entry, the tested form may be a part): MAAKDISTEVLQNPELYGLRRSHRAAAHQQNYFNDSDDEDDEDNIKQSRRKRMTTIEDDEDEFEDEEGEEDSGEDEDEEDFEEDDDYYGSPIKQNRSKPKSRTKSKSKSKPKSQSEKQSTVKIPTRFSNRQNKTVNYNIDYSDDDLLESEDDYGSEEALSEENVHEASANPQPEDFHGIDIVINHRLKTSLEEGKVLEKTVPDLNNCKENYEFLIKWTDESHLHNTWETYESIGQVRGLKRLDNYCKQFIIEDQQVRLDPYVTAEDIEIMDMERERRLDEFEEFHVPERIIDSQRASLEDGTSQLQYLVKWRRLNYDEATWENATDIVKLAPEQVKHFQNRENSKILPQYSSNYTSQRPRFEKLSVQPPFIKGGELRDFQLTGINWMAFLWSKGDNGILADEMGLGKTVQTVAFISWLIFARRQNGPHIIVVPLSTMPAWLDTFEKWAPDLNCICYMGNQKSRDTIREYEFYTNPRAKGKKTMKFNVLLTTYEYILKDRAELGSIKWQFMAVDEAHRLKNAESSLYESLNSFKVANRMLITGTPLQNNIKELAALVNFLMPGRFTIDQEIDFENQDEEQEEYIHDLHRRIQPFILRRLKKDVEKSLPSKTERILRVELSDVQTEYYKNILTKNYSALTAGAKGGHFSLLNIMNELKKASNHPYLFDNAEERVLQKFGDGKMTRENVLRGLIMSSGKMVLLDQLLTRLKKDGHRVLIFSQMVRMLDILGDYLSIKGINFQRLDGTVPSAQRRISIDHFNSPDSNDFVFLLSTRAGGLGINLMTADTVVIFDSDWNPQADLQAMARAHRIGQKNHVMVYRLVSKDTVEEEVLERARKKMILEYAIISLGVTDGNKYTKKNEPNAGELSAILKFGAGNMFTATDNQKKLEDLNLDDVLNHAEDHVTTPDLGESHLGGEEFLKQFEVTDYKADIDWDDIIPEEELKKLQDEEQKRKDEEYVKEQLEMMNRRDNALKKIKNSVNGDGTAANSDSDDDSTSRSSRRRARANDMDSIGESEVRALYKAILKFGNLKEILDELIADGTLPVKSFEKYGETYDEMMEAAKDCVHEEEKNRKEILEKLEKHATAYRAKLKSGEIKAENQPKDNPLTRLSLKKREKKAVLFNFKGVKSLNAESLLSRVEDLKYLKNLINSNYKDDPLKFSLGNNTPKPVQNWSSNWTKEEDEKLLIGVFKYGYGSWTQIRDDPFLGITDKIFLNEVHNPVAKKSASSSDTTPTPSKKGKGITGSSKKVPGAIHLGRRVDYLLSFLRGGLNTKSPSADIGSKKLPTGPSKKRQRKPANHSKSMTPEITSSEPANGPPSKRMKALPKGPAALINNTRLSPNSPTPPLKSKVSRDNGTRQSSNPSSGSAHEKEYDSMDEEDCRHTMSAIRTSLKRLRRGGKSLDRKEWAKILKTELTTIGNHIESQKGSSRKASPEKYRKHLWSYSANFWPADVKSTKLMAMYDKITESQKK
SMILES,Percent Effect [1] [%],Percent Effect [2] [%],Percent Effect [3] [%],Percent Effect [4] [%],Percent Effect [5] [%],Percent Effect [6] [%],Percent Effect [7] [%],Percent Effect [8] [%],Percent Effect [9] [%],Percent Effect [10] [%],Percent Effect [11] [%]
CCS(=O)(=O)N1C[C@H]2CCC[C@@]2(COc2ccccn2)C1,-2.05,12,-6.57,2.8,-0.393,-6.16,10.5,33,2.12,5.13,-1.39
CN(C)CC1(O)CCN(S(=O)(=O)c2ccc(F)c(F)c2)C1 (configuration not stated),-6.44,23,-0.681,-1.29,5.34,-3.48,20.9,1.49,3.23,6.49,-21.7
CN1CCC(Cc2cc(Nc3ncccn3)ncn2)CC1,-1.87,6.76,11.2,0.0242,-1.98,-1.16,2.34,6.81,4.3,9.09,-10.4
O=C(COC(=O)Cc1cccs1)NCc1cccc(NC(=O)C2CC2)c1,-4.92,21.1,1.38,-10.9,-3.27,-1.08,3.47,4.04,5.42,16.1,-4.73
COc1ccc(CN2C[C@H](OCC3CCOCC3)[C@H]3COC[C@H]32)cc1,-0.325,0,-1.04,9.22,-0.992,-3.99,15.3,3.85,11.5,11.1,-1.49
CCn1nnc2c1C(COC)CN(Cc1cccs1)C2 (configuration not stated),-2.49,5.41,4.39,6.4,4.69,1.67,12.3,-4.92,4.95,8.54,-4.09
Cc1ccn2cc(C(=O)N3CCCC3c3c(C)nn(C)c3C)nc2c1 (configuration not stated),-7.15,8.86,7.77,-1.49,-3.79,1.5,9.09,4.07,5.21,0,-3.05
CN(C)C(=O)COC[C@]12COC[C@H]1CN(Cc1ccoc1)C2,-2.44,2.7,-3.89,10.2,5.77,7.69,2.49,5.51,4.3,1.24,-5.77
O=C(NC1(c2nnn(CCO)n2)CCCC1)c1ccccc1,-3.12,8,-5.64,17.4,3.41,17.7,1.57,-6.59,6.01,16.1,-4.4
CCCC(C)C(=O)NCc1cn2cc(Br)ccc2n1 (configuration not stated),-3.66,-44.7,5.33,4.19,-0.876,-2.37,9.68,4.86,9.57,15.6,-2.1
O=C(CCc1ccccc1)Nc1ncccc1OC(F)F,-2.62,6.94,-0.321,-1.86,-3.4,-0.883,13.5,-3.51,1.05,0,-2.3
CN1CCN(c2cc(CCNC(=O)C3CCC3)nc(C3CC3)n2)CC1,-1.04,12.2,4.69,0.557,-4.74,-0.232,14.2,15.8,4.3,9.09,-9.84
CC(=O)Nc1cc(C(=O)N2CCOCC2c2ccc(C)o2)ccc1F (configuration not stated),-3.55,2.67,-3.55,-1.06,-2.43,-1.04,4.18,-20.8,0.546,3.7,1.78
c1cnc(-c2nc(CN3CCC(c4ccn[nH]4)CC3)cs2)nc1,-1.4,13.5,-30.2,15,2.32,1.66,2.15,-0.446,7.92,23.2,-3.65
CC(C(=O)NCCOc1cccc(Cl)c1)n1cncn1 (configuration not stated),-1.19,17.7,-0.802,-7.8,2.55,3.42,7.94,-10.4,-2.46,13.9,-5.29
CCN1CCN(CC(O)c2ccc(F)cc2)CC1 (configuration not stated),-4.5,2.7,-2.92,3.74,-2.92,-0.401,3.96,3.68,5.42,13.6,-6.3
Cc1noc(C)c1CN1CCN(Cc2nccn2C)C(C)C1 (configuration not stated),0.213,10.1,-9.19,2.86,-10.1,5.7,5.65,18.5,-0.493,11.4,-5.78
